Screening data (PubChem BioAssay)
Only a selection was taken, and hits are over-represented in it overall.
Dicer inh: blocks human Dicer maturation of pre-miR-21 | Q9UPY3 | z-score at 25 µM | 47,000 tested, 6% active | AID 1347074 | cat-ELCCA pre-miR-21 Dicer processing, chemiluminescence; active compounds read high; in the data active means z-score above about 3, passing the limit was not always enough;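 further: higher signal means more uncleaved substrate so more Dicer inhibition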
Target sequence (Q9UPY3 whole entry, looked up): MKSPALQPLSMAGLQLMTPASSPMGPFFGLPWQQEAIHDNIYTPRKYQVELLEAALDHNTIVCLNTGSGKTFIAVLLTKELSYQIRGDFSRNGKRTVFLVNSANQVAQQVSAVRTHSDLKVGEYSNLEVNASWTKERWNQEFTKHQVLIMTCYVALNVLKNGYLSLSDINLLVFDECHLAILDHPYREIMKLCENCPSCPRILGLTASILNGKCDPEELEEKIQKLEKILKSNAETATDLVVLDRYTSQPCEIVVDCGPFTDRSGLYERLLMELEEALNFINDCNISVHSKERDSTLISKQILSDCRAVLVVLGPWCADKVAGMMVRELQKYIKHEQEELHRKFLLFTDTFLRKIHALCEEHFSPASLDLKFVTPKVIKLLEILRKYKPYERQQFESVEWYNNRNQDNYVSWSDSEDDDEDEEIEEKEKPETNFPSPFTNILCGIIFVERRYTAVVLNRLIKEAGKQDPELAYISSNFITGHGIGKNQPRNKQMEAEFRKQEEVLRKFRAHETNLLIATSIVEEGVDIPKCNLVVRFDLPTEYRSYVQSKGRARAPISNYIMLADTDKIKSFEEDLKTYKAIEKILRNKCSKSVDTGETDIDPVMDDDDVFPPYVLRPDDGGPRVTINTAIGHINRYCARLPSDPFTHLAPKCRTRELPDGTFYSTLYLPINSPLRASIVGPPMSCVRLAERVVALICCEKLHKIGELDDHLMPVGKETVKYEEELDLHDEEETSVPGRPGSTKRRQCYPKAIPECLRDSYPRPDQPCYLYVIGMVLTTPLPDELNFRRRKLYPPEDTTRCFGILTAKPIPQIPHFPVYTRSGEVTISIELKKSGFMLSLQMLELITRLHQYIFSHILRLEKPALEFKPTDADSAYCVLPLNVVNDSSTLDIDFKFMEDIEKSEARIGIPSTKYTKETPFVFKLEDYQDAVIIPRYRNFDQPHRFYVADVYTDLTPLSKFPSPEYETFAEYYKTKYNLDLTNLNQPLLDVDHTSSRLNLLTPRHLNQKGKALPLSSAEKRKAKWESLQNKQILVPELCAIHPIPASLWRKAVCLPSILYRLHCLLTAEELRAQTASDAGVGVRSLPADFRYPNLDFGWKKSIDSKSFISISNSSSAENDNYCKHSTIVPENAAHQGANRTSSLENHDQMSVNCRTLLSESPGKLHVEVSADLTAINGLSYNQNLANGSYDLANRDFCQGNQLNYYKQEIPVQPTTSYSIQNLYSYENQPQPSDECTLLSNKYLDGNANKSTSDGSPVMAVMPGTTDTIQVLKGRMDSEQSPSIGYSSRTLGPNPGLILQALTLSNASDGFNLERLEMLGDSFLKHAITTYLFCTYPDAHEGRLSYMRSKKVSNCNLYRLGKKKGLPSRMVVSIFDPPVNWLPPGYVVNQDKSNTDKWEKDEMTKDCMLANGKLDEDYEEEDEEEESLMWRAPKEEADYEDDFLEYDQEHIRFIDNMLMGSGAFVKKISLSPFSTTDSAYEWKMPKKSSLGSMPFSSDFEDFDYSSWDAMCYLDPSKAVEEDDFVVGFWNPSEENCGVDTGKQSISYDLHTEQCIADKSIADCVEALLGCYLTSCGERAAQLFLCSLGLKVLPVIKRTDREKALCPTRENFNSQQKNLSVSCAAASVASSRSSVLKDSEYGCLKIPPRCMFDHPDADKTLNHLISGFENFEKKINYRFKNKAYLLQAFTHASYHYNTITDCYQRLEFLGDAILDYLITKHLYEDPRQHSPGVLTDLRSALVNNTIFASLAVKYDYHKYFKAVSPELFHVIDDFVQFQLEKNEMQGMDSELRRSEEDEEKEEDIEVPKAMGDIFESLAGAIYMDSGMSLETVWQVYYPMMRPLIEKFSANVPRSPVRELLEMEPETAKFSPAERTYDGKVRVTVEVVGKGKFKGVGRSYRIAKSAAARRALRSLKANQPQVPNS
A number is an active result; n = inactive.

SMILES | Dicer inh
COC(=O)Cn1cnc(=O)c(C#N)c1C | 3.37
COc1cccc(OC)c1-c1nn(-c2ccc(C(F)(F)F)cn2)c(=O)o1 | n
NC(CSCc1c(F)cccc1Cl)C(=O)O (stereo unspecified) | n
COc1ccccc1-c1nn(-c2cc(C(F)(F)F)ccn2)c(=O)o1 | n
Cc1c(S(=O)(=O)c2ccc(Cl)cc2)csc1S(=O)(=O)N/N=C/c1c(Cl)cccc1Cl | n
CCCCOc1ccc(C2c3c(oc4ccccc4c3=O)C(=O)N2c2nnc(C)s2)cc1OCC (stereo unspecified) | n
Cc1ccc(CNC(=S)N(C)C)cc1 | n
CCOc1ccc2c(c1)-c1c(sn(-c3ccccc3OC)c1=S)C(C)(C)N2 | n
Nc1ccc(N(c2ccccc2)c2ccc(N)cc2)cc1 | n
CCCSC(=NCC)Nc1c(C)cccc1C | n
CCN(CC)CCn1c(-c2ccc(Br)cc2)cn2c3ccccc3nc12 | n
O=C(NC1CCCC1)c1cc2n(n1)C(C(F)(F)F)CC(c1ccccc1)N2 (stereo unspecified) | n
Nc1cccc2[nH]c(-c3ccccc3)nc12 | 3.9
CC1=C(C(=O)OCCc2ccccc2)C(c2ccc(C)cc2)C2=C(CCCC2=O)N1 (stereo unspecified) | n
Cn1c(-c2ccccc2)cnc1NCc1ccc(Br)cc1 | n
CCOc1ccc(C2C(C(=O)OC(C)C)=C(C)NC3=C2C(=O)CCC3)cc1 (stereo unspecified) | n
O=S(=O)(c1ccc(-c2ccccc2)cc1)N1CCSC1c1ccccc1 (stereo unspecified) | 3.84
Cc1nc(-c2ccc(-c3nc(C)c(-c4ccccc4)o3)cc2)oc1-c1ccccc1 | n
CCc1ccc(C2c3c(oc4cc(C)c(C)cc4c3=O)C(=O)N2CCCN(C)C)cc1 (stereo unspecified) | n
C=CCOC(=O)C1=C(C)NC2=C(C(=O)CCC2)C1c1ccc(C(=O)OC)cc1 (stereo unspecified) | n
COc1cc(C2c3c(oc4cc(C)c(C)cc4c3=O)C(=O)N2c2ccc(C)cn2)ccc1O (stereo unspecified) | 14.6
CC(C)(C)Nc1c([N+](=O)[O-])c(=O)sc2ccccc12 | n
COC(=O)c1c(NC(=O)CSc2ncnc3sc(C)c(C)c23)sc2c1CCCC2 | n
FC(F)(F)c1nc2ccccc2n1CCOc1ccccc1 | n
COc1cc2c(cc1OC)C(c1sc3ccccc3c1Cl)=NCC2 | n
SMILES | Dicer inh
C#CC(CC)(CC)NC(=O)NC(=O)c1ccc(F)c(Cl)c1 | n
CCOC(=O)C(=CNNC(=O)C1C2C=CC(C2)C1C(=O)O)C(=O)OCC (stereo unspecified) | n
CC1=C(C(=O)OCCOc2ccccc2)C(c2ccc(O)cc2)C2=C(CC(c3ccccc3)CC2=O)N1 (stereo unspecified) | n
O=S(=O)(NCc1csc(-c2cccs2)n1)c1cc2ccccc2s1 | n
COc1ccc(-c2nc3n(n2)C(c2cccc(OC)c2OC)C2=C(CC(C)(C)CC2=O)N3)cc1 (stereo unspecified) | n
O=C1CCC(=O)N1CNc1ccccc1C(F)(F)F | n
CC(C)c1ccc(Nc2cc(=O)[nH]n2C)cc1 | n
Cc1cc(C)nc(SCC(=O)Nc2ncc3c(n2)CCCC3=O)n1 | n
O=C(Nc1ncc(Cc2ccc(F)cc2)s1)c1ccc(Br)cc1 | 4.1
CSc1cccc(NC(=O)NCc2ccccc2)c1C | n
O=C1CC(c2cn(Cc3ccccc3)c3ccccc23)C(=O)N1c1ccc(O)cc1 (stereo unspecified) | 5.6
O=C(Nc1ccc(Cl)cc1)O/N=C1\CCSC1 | n
O=C(N1CCN(c2ccccc2)CC1)N1c2ccccc2Sc2ccccc21 | n
Cc1oc2c(F)c(F)c(F)c(F)c2c1C(=O)ONC(N)c1ccc(OS(=O)(=O)N(C)C)cc1 (stereo unspecified) | n
CCOC(=O)c1cnc(N2CCOCC2)nc1NC(=O)Nc1ccc(Cl)cc1 | n
CN(C)Cc1c(O)ccc2ccccc12 | 5.3
CCc1n(CC(O)COc2cccc(Cl)c2)c2ccccc2[n+]1C (stereo unspecified) | n
O=C(CSc1nnc2c(n1)[nH]c1ccccc12)Nc1nc2ccccc2s1 | 5.39
O=C(Nc1nc2n(n1)C(c1ccc(F)cc1)C=C(c1ccc(Cl)cc1)N2)c1cccs1 (stereo unspecified) | 17.1
CCOC(=O)c1c(-c2ccccc2)c2oc3ccccc3c2[nH]c1=O | 3.09
Cc1nn(-c2cc(C(F)(F)F)ccc2Cl)c(N)c1C(N)=S | n
COc1ccc(C2/C(=C(\O)c3ccc(C)cc3)C(=O)C(=O)N2CCN(C)C)cc1OC (stereo unspecified) | n
N#Cc1ccsc1NS(=O)(=O)c1ccc(OC(F)(F)F)cc1 | n
COc1ccc2[nH]c(C)c(CN3CCCC3)c(=O)c2c1 | n
Cc1nc(N2C(=O)c3oc4ccccc4c(=O)c3C2c2ccc(O)cc2)sc1C (stereo unspecified) | n
SMILES | Dicer inh
Cc1nc2sc(C(=O)c3ccc(Cl)cc3)c(N)c2c(C)c1C | n
Cc1ccc(C(=O)N2CCN(c3ncnc4cc(-c5ccc(C(C)(C)C)cc5)sc34)CC2)cc1 | n
O=[N+]([O-])c1ccccc1CS(=O)(=O)c1nc2ccccc2s1 | n
COc1cc(NC(=S)NNS(=O)(=O)c2ccc(C)cc2)c(OC)cc1Cl | n
CCOC(=O)[C@@H](N)Cc1ccccc1 | n
CCOc1ccc(C2C(C(=O)OC)=C(C)N=C3SCCC(=O)N32)cc1OC (stereo unspecified) | n
O=c1[nH]c(=O)n(-c2ccccc2)c2c1CN(Cc1ccco1)CN2 | n
